Measurements as given in PubChem BioAssay (NCI).
This is part of a sample that, as a whole, favours compounds with a hit. Of some 83,000 tested, about 20% had one in any assay.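 Single-dose data. Exposure time 48 hours. Values below 10 considered active.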

Tests used:
Experiment in all cases: NCI-60 one-dose screen, 48 h (100 = growth as untreated, 0 = no growth, -100 = all killed)
Conditions in all cases: 10 µM unless noted
NCI-H23 lung = tested on: NCI-H23 lung
NCI-H226 lung = tested on: NCI-H226 lung
NCI-H322M lung = tested on: NCI-H322M lung
HOP-62 NSCLC = tested on: HOP-62 NSCLC
NCI-H460 lung = tested on: NCI-H460 lung
HOP-92 NSCLC = tested on: HOP-92 NSCLC
NCI-H522 lung = tested on: NCI-H522 lung
A549/ATCC NSCLC = tested on: A549/ATCC NSCLC
786-0 renal = tested on: 786-0 renal
COLO 205 colon = tested on: COLO 205 colon
DU-145 prostate = tested on: DU-145 prostate
K-562 leukemia = tested on: K-562 leukemia
MALME-3M melanoma = tested on: MALME-3M melanoma
MDA-MB-231 breast = tested on: MDA-MB-231 breast
RXF 393 renal = tested on: RXF 393 renal
SF-268 CNS = tested on: SF-268 CNS
SF-295 CNS = tested on: SF-295 CNS
SF-539 CNS = tested on: SF-539 CNS
UACC-257 melanoma = tested on: UACC-257 melanoma
M14 melanoma = tested on: M14 melanoma

Measured: growth

O=C1N=c2ccccc2=C1c1sc(=S)n(C2CC(=O)N(c3ccc(Cl)cc3)C2=O)c1O (stereo not given)
inactive: NCI-H23 lung 99.2% | NCI-H226 lung 92% | NCI-H322M lung 104% | HOP-62 NSCLC 93.2% | NCI-H460 lung 102% | HOP-92 NSCLC 98.6% | NCI-H522 lung 97.1% | A549/ATCC NSCLC 107% | 786-0 renal 102% | COLO 205 colon 118% | DU-145 prostate 106% | K-562 leukemia 94.4% | MALME-3M melanoma 102% | MDA-MB-231 breast 101% | RXF 393 renal 116% | SF-268 CNS 102% | SF-295 CNS 104% | SF-539 CNS 101% | UACC-257 melanoma 105% | M14 melanoma 98.7%

O=C(NCCCN1CCCCC1)c1ccc(-c2nc3ccc4[nH]ncc4c3c3c2CCCC3)cc1
inactive: NCI-H23 lung 49.3% | NCI-H226 lung 63.8% | NCI-H322M lung 51.7% | HOP-62 NSCLC 47.6% | NCI-H460 lung 24.9% | HOP-92 NSCLC 46.2% | NCI-H522 lung 42.8% | A549/ATCC NSCLC 26.6% | 786-0 renal 44.3% | COLO 205 colon 60.9% | DU-145 prostate 51.3% | K-562 leukemia 16.7% | MALME-3M melanoma 70.8% | MDA-MB-231 breast 54.9% | RXF 393 renal 28.5% | SF-268 CNS 54.2% | SF-295 CNS 55.3% | SF-539 CNS 43.8% | UACC-257 melanoma 97.2% | M14 melanoma 57.3%

NS(=O)(=O)c1ccc(C(=O)N=Nc2c(O)[nH]c3c(F)cccc23)cc1
inactive: NCI-H23 lung 94.9% | NCI-H226 lung 96.8% | NCI-H322M lung 98.2% | HOP-62 NSCLC 97.1% | NCI-H460 lung 111% | HOP-92 NSCLC 98.2% | NCI-H522 lung 91.2% | A549/ATCC NSCLC 99.9% | 786-0 renal 103% | COLO 205 colon 106% | DU-145 prostate 113% | K-562 leukemia 107% | MALME-3M melanoma 95.9% | MDA-MB-231 breast 106% | RXF 393 renal 97.3% | SF-268 CNS 107% | SF-295 CNS 103% | SF-539 CNS 94.8% | UACC-257 melanoma 103% | M14 melanoma 101%

Cc1c(C(=O)OCCCCOC(=O)c2c(C)n(C)c3scc[n+]23)[n+]2ccsc2n1C
inactive: NCI-H23 lung 101% | NCI-H226 lung 91.1% | NCI-H322M lung 112% | HOP-62 NSCLC 109% | NCI-H460 lung 108% | HOP-92 NSCLC 88.9% | NCI-H522 lung 99.6% | A549/ATCC NSCLC 90.2% | 786-0 renal 112% | COLO 205 colon 119% | DU-145 prostate 107% | K-562 leukemia 92% | MALME-3M melanoma 105% | MDA-MB-231 breast 97.9% | RXF 393 renal 103% | SF-268 CNS 108% | SF-295 CNS 93.2% | SF-539 CNS 105% | UACC-257 melanoma 96.5% | M14 melanoma 110%

N=C(N)SCc1c2ccccc2c(CSC(=N)N)c2ccccc12
inactive: NCI-H23 lung 54.4% | NCI-H226 lung 71.2% | NCI-H322M lung 103% | HOP-62 NSCLC 55.5% | NCI-H460 lung 34.4% | HOP-92 NSCLC 32.2% | NCI-H522 lung 31.2% | A549/ATCC NSCLC 65.9% | 786-0 renal 47.7% | COLO 205 colon 66.1% | DU-145 prostate 63.9% | K-562 leukemia 35.3% | MALME-3M melanoma 71.3% | MDA-MB-231 breast 103% | RXF 393 renal 99.7% | SF-268 CNS 55.5% | SF-295 CNS 66.7% | SF-539 CNS 84% | UACC-257 melanoma 119% | M14 melanoma 68.4%
